Assay [1] is described as follows: qHTS assay for small molecule agonists of retinoid X receptor alpha signaling (AID 588544).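 As to activation: 0% = DMSO basal wells and 100% = reference agonist.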 The conditions noted are these: HEK293T RXRa-UAS-bla, beta-lactamase reporter, 18 h; 530 nm emission. On the technique in general: qHTS replaces the single test concentration by a dilution series.
The target of assay [2] is Retinoic acid receptor RXR-alpha (Homo sapiens) (UniProt P19793). The assay is described as above. The conditions noted are these: HEK293T RXRa-UAS-bla, beta-lactamase reporter, 18 h; series mostly up to 76.7 µM.
Assay [3] addresses Thyroid hormone receptor beta (Homo sapiens) (UniProt P10828). Description: qHTS assay for small molecule agonists of thyroid hormone receptor beta signaling (AID 588545). The conditions noted are these: TR-UAS-bla GripTite HEK 293, beta-lactamase ratio, agonist mode, 18 h, percent of T3 response, DMSO as zero; series mostly up to 76.7 µM. A digest of the protocol:
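Agonist activity was read as beta-lactamase CCF4 fluorescence (405 ex, 460/530 em), scaled between DMSO (0%) and 10 nM T3 (100%), then Hill-fitted for EC50 and efficacy. HEK 293 TR-UAS-bla cells in 2% charcoal/dextran FBS medium were exposed 18 h at 37 C.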

Assay [4] can be described thus: qHTS assay for small molecule antagonists of retinoid X receptor alpha signaling (AID 588546; active = well fitted inhibition curve with a large enough effect in the signal ratio, with a control signal flat, not every such curve was filed as active; the % refers to the signal ratio;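 also: cells stimulated with 9-cis-retinoic acid as agonist; % is scaled to controls: 0 for no effect and ±100 for the full control effect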). The conditions noted are these: HEK293T RXRa-UAS-bla, beta-lactamase ratio, antagonist mode; measured here: W530 green channel, cytotoxicity proxy. A digest of the protocol:
(§1)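 Beta-lactamase reporter inhibition, read as CCF4 fluorescence ratio (ex 405, em 460/530 nm) after 2 h at RT. HEK293T UAS-bla cells, 2500/well, were stimulated with 9-cis-RA at 500 or 100 nM final alongside test compound for 18 h at 37 C.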

Assay [5] concerns the target Retinoic acid receptor RXR-alpha (Homo sapiens) (UniProt P19793). Described as above. The conditions noted are these: HEK293T RXRa-UAS-bla, beta-lactamase ratio, antagonist mode. The essentials:
as §1

Assay [6] deals with Thyroid hormone receptor beta (Homo sapiens) (UniProt P10828). Briefly: qHTS assay for small molecule antagonists of thyroid hormone receptor beta signaling (AID 588547; active = well fitted inhibition curve with a large enough effect in the signal ratio, with a control signal flat, not every such curve was filed as active; the % refers to the signal ratio;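 also: cells stimulated with 0.4 nM T3 agonist during compound exposure; % is scaled to controls: 0 for no effect and ±100 for the full control effect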). The conditions noted are these: TR-UAS-bla HEK293, beta-lactamase ratio, antagonist mode, 18 h. The essentials: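 TR-UAS-bla GripTite HEK293 cells in 2% charcoal/dextran FBS medium; compounds 0.59 nM to 92 uM with T3 at 0.4nM final, 18 h at 37 C. Beta-lactamase read by CCF4 fluorescence (460/530 nm); Hill fits gave IC50 and efficacy.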

A short description of assay [7]: qHTS assay for small molecule activators of the p53 signaling pathway (AID 651743; active = well fitted activation curve with a large enough effect in the signal ratio, not every such curve was filed as active; the % refers to the signal ratio; also: % of control where 0% means no effect). The conditions noted are these: HCT-116 p53RE-bla, beta-lactamase FRET ratio, 16 h; stronger effect = higher value. The essentials:
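Reporter: beta-lactamase driven by p53 response elements, stably integrated in HCT-116 cells. Cells seeded at 4,000/well, 5 h preincubation, compound (DMSO) 16 h at 37 C; B/G FRET substrate 2 h RT; fluorescence intensity read.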

The nature of assay [8]: qHTS assay for small molecule activators of the nuclear factor-kappa B (NF-kB) signaling pathway (AID 651749; active = well fitted activation curve with a large enough effect in the signal ratio; the % refers to the signal ratio; also: % of control where 0% means no effect). The conditions noted are these: NF-kB-bla ME-180 cells, beta-lactamase FRET ratio, 16 h; stronger effect = higher value. The essentials:
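NF-kB-bla ME-180 cells, 2,000/well; 23 nL compound or DMSO pinned; 16 hr, 37C/5% CO2; beta-lactamase FRET read-out.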

The nature of assay [9]: qHTS assay for small molecule disruptors of the mitochondrial membrane potential - 1 hr assay (AID 651754). Also: % is scaled to controls: 0 for no effect and ±100 for the full control effect; nearly all actives have a fitted effect of over 35% in size. The conditions noted are these: series mostly up to 92.2 µM. The essentials:
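In this qHTS format, a 1 hr compound treatment of HepG2 cells precedes Mito-MPS staining, and membrane potential is judged from aggregate (red) against monomer (green) fluorescence intensity.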

Assay [10] can be described thus: qHTS assay for small molecule disruptors of the mitochondrial membrane potential - 5 hr assay (AID 651755). Also: % is scaled to controls: 0 for no effect and ±100 for the full control effect; nearly all actives have a fitted effect of over 40% in size. The conditions noted are these: JC-1-type ratio dye; series mostly up to 92.2 µM. A digest of the protocol:
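Read-out: ratiometric Mito-MPS fluorescence, green monomer (ex 490/em 535) vs red mitochondrial aggregate (ex 540/em 590). HepG2 cells treated 5 hr at 37C before 30 min dye loading.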

The target in assay [11] is Tumor necrosis factor (Homo sapiens) (UniProt P01375). Description: qHTS assay to identify small molecules that stimulate Tumor Necrosis Factor-alpha (TNF-alpha) secretion (AID 651757; active = well fitted curve in the direction sought with a large enough effect in the signal ratio; the % refers to the signal ratio; also: 0% is about no effect). The conditions noted are these: Human cells, HTRF 665/615 ratio; series mostly up to 92.2 µM. A digest of the protocol: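 Using 3000 THP-1 cells per well, compounds and controls were applied for 17 hrs at 37 C. Detection followed with two labeled anti-TNF-alpha antibodies (cryptate donor, XL665 acceptor) for 3 hr at room temperature, measured by TR-FRET.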

Assay [12] in a line: qHTS assay for environmental chemicals that activate the Aryl hydrocarbon Receptor (AhR) signaling pathway (AID 651777; active = well fitted curve in the direction sought with a large enough effect; an effect the other way counts as inactive or inconclusive; also: % of control where 0% means no effect; nearly all actives have a fitted effect of over 15% in size). The conditions noted are these: 1A2-DRE human hepatoma cells, luciferase, 24 h; activation: stronger effect = higher value. The essentials: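 Following a 24 hr incubation with test chemicals at 37 C and 5% CO2, 1A2-DRE human hepatoma cells received One-Glo reagent; after 30 min at room temperature, luciferase output reflected CYP1A2 induction via AhR.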

The target in assay [13] is Peroxisome proliferator-activated receptor alpha (Homo sapiens) (UniProt Q07869). Description: qHTS assay for small molecule agonists of the peroxisome proliferator-activated receptor alpha (PPARalpha) signaling pathway (AID 651778; active = well fitted curve in the direction sought with a large enough effect; an effect the other way counts as inactive or inconclusive; also: % of control where 0% means no effect). The conditions noted are these: PathHunter PPARalpha complementation, chemiluminescence, 6 h; stronger effect = higher value. The essentials: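 Enzyme-fragment complementation assay in which ligand-bound PPARalpha translocates and forms an active enzyme that generates chemiluminescence. Cells were plated overnight, exposed to compound for 6 hr at 37 C, and then given detection reagent for 60 min at room temperature.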

Assay [14] concerns the target Nuclear receptor ROR-gamma (Homo sapiens) (UniProt P51449). Description: qHTS assay for small molecule antagonists of the retinoid-related orphan receptor gamma (ROR-gamma) signaling pathway (AID 651802; active = well fitted curve in the direction sought with a large enough effect; an effect the other way counts as inactive or inconclusive;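 also: luciferase reporter luminescence driven by ROR response element; % is scaled to controls: 0 for no effect and ±100 for the full control effect; nearly all actives have a fitted effect of over 60% in size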). The conditions noted are these: ROR-gamma antagonist cell reporter assay; series mostly up to 92.2 µM. The essentials: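 Doxycycline-induced reporter activity in engineered CHO cells (TET-inducible ROR, RORE-LUC) was measured by luminescence after 16hr compound exposure at 37C.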

Assay [15] can be described thus: qHTS assay for small molecule agonists of the antioxidant response element (ARE) signaling pathway measured by Nrf2-dependant transcriptional activity (AID 720636; active = well fitted curve in the direction sought with a large enough effect in the repeat runs; an effect the other way counts as inactive or inconclusive;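 also: HepG2 cells with an ARE-driven luciferase reporter; % of control where 0% means no effect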). The conditions noted are these: ARE-luc HepG2, Nrf2 luciferase reporter, 16 h; series mostly up to 92.4 µM. The essentials:
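ONE-Glo luminescence, read 30 min after reagent addition at room temperature, reflected ARE reporter activity in HepG2 cells that had been incubated with compound for 16 hr at 37 C in 1% dialyzed FBS.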

Assay [16] in a line: qHTS assay for small molecule antagonists of the retinoid-related orphan receptor gamma (ROR-gamma) signaling pathway - cell viability counter screen (AID 720652; active = well fitted curve in the direction sought with a large enough effect in the repeat runs; an effect the other way counts as inactive or inconclusive;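 also: compound exposure lasted 16 hr before ATP read; % is scaled to controls: 0 for no effect and ±100 for the full control effect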). The conditions noted are these: RORgamma reporter cell line viability counter screen; series mostly up to 92.2 µM. A digest of the protocol: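 ATP-based viability readout in the ROR-gamma reporter CHO cells after 16 hr compound exposure under doxycycline induction.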

Assay [17] deals with Voltage-gated inwardly rectifying potassium channel KCNH2 (Homo sapiens) (UniProt Q12809). Description: qHTS Assay for Small Molecule Inhibitors of the Human hERG Channel Activity (AID 588834; active = well fitted curve in the direction sought with a large enough effect; an effect the other way counts as inactive or inconclusive;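 also: top concentration of the series differs between compounds; % is scaled to controls: 0 for no effect and ±100 for the full control effect; lower thallium flux fluorescence means stronger hERG block; nearly all actives have a fitted effect of over 50% in size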). The conditions noted are these: U2OS BacMam hERG, FluxOR thallium flux fluorescence; series mostly up to 92.2 µM. The essentials: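 Thallium-flux (FluxOR) read-out on FDSS: fluorescence read 10 s before and 2 min after stimulation buffer. hERG-BacMam-transduced U2OS cells, compound exposure about 10 min. AC50 by standard Hill equation.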

Assay [18] is described as follows: qHTS assay for small molecule agonists of the antioxidant response element (ARE) signaling pathway (AID 651741; active = well fitted activation curve with a large enough effect in the signal ratio; the % refers to the signal ratio; also: % of control where 0% means no effect). The conditions noted are these: HepG2 ARE-bla reporter, beta-lactamase FRET ratio, 16 h; series mostly up to 96 µM. The essentials:
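HepG2 ARE-bla reporter cells, 2,000/well; 5 h settle at 37 C/5% CO2; compound pin transfer (23 nL, DMSO); 16 h at 37 C; LiveBLAzer B/G FRET substrate, 2 h RT; fluorescence intensity read.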

The nature of assay [19]: qHTS assay to identify small molecules that stimulate interleukin-8 (IL-8) secretion (AID 651758; active = well fitted activation curve with a large enough effect in the signal ratio; the % refers to the signal ratio; also: 0% is about no effect). The conditions noted are these: HTRF ratio (665/615); series mostly up to 92.2 µM. The essentials:
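Compounds are added to THP-1 cells (2000 per well) and left 16 hrs at 37 C. A labeled anti-IL-8 antibody pair is then added, and IL-8 secretion is measured by time-resolved FRET after 1-3 hrs at room temperature.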

Assay [20] in a line: qHTS assay for small molecule agonists of the antioxidant response element (ARE) signaling pathway measured by Nrf2-dependant transcriptional activity - cell viability counter screen (AID 720653; active = well fitted curve in the direction sought with a large enough effect in the repeat runs; an effect the other way counts as inactive or inconclusive; also: % is scaled to controls: 0 for no effect and ±100 for the full control effect). The conditions noted are these: ARE-bla HepG2 viability, CellTiter-Glo ATP luminescence, 16 h; stronger effect = lower value. The essentials:
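ARE-bla HepG2 cells treated with compounds for 16 h at 37C; this counter screen measures viability as intracellular ATP by CellTiter-Glo luminescence after 30 min at room temperature.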

Results filed as inconclusive are left out. Activity calls are given as the source filed them. Unless noted, calls follow the shape of the full dose curve.

Tumor necrosis factor (Homo sapiens), sequence (P01375 whole entry, looked up): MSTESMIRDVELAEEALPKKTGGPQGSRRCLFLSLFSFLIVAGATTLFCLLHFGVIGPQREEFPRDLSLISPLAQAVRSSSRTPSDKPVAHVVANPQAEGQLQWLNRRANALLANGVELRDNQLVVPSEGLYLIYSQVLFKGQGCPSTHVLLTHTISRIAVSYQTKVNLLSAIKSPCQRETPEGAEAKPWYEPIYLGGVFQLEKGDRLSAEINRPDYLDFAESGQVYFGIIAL
Peroxisome proliferator-activated receptor alpha (Homo sapiens), sequence (Q07869 whole entry, looked up, the tested form may be a part): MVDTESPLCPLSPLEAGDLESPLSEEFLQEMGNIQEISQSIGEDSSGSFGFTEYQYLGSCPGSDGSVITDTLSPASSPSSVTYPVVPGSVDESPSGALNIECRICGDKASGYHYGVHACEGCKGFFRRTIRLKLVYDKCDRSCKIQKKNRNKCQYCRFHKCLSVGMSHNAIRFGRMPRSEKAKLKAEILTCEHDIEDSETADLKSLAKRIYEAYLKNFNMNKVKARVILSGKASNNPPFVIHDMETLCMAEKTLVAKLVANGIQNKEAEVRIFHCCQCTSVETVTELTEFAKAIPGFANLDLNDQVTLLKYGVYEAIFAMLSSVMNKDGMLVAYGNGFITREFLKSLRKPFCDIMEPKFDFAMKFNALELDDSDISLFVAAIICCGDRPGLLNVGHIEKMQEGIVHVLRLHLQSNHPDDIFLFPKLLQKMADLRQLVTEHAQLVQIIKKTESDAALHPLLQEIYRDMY
Retinoic acid receptor RXR-alpha (Homo sapiens), sequence (P19793 whole entry, looked up): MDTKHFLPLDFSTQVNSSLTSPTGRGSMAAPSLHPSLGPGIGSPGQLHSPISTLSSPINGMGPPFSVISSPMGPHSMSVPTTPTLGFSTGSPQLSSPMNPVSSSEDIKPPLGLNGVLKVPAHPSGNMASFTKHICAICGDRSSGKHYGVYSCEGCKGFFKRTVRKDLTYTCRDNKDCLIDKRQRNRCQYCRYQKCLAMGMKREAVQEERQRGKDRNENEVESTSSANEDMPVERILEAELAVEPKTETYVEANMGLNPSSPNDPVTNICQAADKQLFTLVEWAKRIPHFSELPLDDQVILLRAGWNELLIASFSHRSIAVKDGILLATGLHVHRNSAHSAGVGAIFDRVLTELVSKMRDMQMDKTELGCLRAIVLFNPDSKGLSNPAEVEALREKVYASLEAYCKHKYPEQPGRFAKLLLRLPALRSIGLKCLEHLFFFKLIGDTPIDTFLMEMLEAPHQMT
Nuclear receptor ROR-gamma (Homo sapiens), sequence (P51449 whole entry, looked up): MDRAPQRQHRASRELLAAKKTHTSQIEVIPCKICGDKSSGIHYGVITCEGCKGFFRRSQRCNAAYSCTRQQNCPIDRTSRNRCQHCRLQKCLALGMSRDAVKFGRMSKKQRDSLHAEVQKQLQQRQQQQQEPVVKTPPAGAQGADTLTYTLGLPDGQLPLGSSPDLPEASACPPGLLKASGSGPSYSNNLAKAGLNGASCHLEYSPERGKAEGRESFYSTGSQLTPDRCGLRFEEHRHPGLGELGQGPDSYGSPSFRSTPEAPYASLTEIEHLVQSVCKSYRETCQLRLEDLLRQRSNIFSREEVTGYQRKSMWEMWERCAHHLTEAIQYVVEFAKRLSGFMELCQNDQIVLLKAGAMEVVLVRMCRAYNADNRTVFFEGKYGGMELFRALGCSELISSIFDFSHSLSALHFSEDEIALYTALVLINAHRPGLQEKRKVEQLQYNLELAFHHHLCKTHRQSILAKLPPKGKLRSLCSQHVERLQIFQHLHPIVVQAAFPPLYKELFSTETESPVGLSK
Thyroid hormone receptor beta (Homo sapiens), sequence (P10828 whole entry, looked up): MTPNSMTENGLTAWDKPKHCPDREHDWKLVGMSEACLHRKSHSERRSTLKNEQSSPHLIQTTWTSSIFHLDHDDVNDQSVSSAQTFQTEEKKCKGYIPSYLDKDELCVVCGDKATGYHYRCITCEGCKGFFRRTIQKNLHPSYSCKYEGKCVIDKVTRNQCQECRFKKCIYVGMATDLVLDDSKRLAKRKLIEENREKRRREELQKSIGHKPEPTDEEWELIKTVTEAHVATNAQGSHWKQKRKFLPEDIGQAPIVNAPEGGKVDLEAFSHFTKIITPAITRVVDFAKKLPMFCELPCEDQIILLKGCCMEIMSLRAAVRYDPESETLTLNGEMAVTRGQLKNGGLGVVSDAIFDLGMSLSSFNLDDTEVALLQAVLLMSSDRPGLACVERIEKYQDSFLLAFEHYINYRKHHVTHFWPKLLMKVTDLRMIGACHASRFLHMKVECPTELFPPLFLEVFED
Voltage-gated inwardly rectifying potassium channel KCNH2 (Homo sapiens), sequence (Q12809 whole entry, looked up): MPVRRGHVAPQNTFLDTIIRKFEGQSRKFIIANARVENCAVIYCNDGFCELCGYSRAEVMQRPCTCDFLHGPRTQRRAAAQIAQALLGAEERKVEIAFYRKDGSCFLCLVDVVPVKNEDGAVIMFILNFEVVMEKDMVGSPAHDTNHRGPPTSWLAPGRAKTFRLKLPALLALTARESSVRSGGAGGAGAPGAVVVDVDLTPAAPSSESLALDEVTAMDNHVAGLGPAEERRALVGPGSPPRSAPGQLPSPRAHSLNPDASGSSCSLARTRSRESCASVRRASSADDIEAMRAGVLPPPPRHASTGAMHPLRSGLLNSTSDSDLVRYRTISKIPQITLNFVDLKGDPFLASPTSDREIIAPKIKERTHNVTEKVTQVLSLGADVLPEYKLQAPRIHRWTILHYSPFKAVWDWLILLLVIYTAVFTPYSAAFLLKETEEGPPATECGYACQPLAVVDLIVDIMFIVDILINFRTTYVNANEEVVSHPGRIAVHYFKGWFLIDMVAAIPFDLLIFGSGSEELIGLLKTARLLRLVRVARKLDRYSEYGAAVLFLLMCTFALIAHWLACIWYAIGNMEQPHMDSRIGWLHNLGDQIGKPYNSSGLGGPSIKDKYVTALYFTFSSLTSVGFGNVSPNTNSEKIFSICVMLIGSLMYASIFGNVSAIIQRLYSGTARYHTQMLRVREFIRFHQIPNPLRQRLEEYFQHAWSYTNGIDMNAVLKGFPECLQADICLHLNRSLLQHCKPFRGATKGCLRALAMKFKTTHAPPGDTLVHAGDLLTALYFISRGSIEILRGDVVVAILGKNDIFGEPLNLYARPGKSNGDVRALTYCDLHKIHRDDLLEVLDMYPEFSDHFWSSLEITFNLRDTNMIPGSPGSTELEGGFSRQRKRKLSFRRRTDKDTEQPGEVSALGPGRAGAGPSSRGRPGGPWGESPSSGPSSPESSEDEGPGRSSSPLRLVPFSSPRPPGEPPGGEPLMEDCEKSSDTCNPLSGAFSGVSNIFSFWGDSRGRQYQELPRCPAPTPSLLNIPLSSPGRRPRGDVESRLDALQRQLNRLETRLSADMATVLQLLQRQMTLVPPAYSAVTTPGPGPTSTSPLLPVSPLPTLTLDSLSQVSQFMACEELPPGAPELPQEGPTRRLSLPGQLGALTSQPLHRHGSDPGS

Consider `Cc1ccccc1C(N)=O`, for which the max response in assay [1] was -6.32%; in assay [4], 9.22%; in assay [5], 7.98% (inactive); in [13], -0.838% (inactive). Further, the call in [2], in assay [3] and in [15] was inactive. Besides, the activity change % (negative = inhibition) in assay [6] was -3.78% (inactive). Moreover, the activation is 1.09% (inactive) in [7], 1.42% (inactive) in assay [8] and -0.0237% (inactive) in [12]. Besides, the Potency entry in assay [9], in [10], in assay [11], in [14] and in assay [16] was “inactive” throughout.
Regarding `C1CCCC1`, the max response in assay [1] is -15.2%; in assay [4] it was -15.6%; in assay [5], -5.52% (inactive); in assay [13] it was 5.92% (inactive); in [20] it was -4.11% (inactive). For the same compound, the result in assay [2] and in [3] was inactive. For the same compound, the Potency entry in [17], in assay [18], in assay [10], in assay [11], in assay [19] and in assay [14] was “inactive” each time. Also, the Potency entry in assay [16] was “inactive”. Moreover, the activation in assay [7] is -0.131% (inactive); in assay [12] it was 0.0008% (inactive).
With `CC(C)Nc1ccccc1`, the max response is -11% in [1]; -12.9% in [4]; 3.31% (inactive) in assay [5]; -3.92% (inactive) in assay [13]; -8.81% (inactive) in [20]. Besides, the compound was classed as inactive in [2], in assay [3] and in assay [15]. Also, the activity change % (negative = inhibition) in assay [6] is -21.8% (inactive). The Potency result in assay [18], in assay [9], in [10], in assay [11], in assay [19] and in assay [14] was “inactive” throughout. Moreover, the figures for the activation in assay [7], in assay [8] and in assay [12] were -0.311% (inactive), 0.185% (inactive) and 0.225% (inactive), respectively.
Regarding `C=C(C)C(=O)OCC(C)C`, the max response was -16.8% in [1]; -5.76% in assay [4]; -6.82% (inactive) in assay [5]; -4.6% (inactive) in assay [13]; -3.35% (inactive) in assay [20]. For the same compound, the outcome in [2], in [3] and in assay [15] was inactive. Besides, the activity change % (negative = inhibition) in [6] was 1.27% (inactive). Also, the figures for the activation in assay [7], in assay [8] and in [12] were -1.84% (inactive), 1.27% (inactive) and -0.68% (inactive), respectively. Moreover, the Potency result in assay [9], in [10], in assay [11] and in assay [14] was “inactive” throughout.

Source of the values: PubChem BioAssay (NCATS).
